# Assay outcomes: PubChem, National Center for Advancing Translational Sciences (NCATS)
# An excerpt weighted towards active compounds, which were near 10% of everything screened.
# G9a block – qHTS Assay for Inhibitors of Histone Lysine Methyltransferase G9a; G9a H3K9 monomethylation, AlphaScreen, 2 h; Histone-lysine N-methyltransferase EHMT2 (Homo sapiens), Q96KQ7; Potency, µM (doses to about 102 µM), for inactives: at the top dose activity, negative = inhibition, actives largely listed as inhibitors; AID 504332, 2011; 8.8% of 350,000 active; also: % is scaled to controls: 0 for no effect and ±100 for the full control effect; nearly all actives have a fitted effect of over 75% in size
#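 Compounds were preincubated with 20 nM G9a for 15 min, after which biotinylated H3K9 peptide (500 nM) and SAM (20 uM) started a 2 h room-temperature reaction. Monomethylated product was quantified by antibody-based AlphaScreen chemiluminescence.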
# JMJD2A Tudor inh – qHTS Assay for Inhibitors of JMJD2A-Tudor Domain | AlphaScreen JMJD2A-Tudor / H3K4me3 peptide binding | Lysine-specific demethylase 4A (Homo sapiens), O75164 | Potency, µM (series often up to 114 µM), inactives show at the top dose activity change, negative = inhibition, most hits filed as inhibitors | AID 504339, 2011 | 4.4% of 390,000 active; also: % is scaled to controls: 0 for no effect and ±100 for the full control effect; nearly all actives have a fitted effect of over 50% in size
# GLS inh – qHTS for Inhibitors of Glutaminase (GLS). Glutaminase kidney isoform, mitochondrial (Homo sapiens), O94925. 0.21% of 410,000 active. AID 624170, 2012. Potency, µM (series often up to 45.5 µM), inactives show at the top dose activity change, negative = inhibition, hits mostly inhibitors. GLS enzymatic activity, qHTS titration; also: % is scaled to controls: 0 for no effect and ±100 for the full control effect
#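 Two-point fluorescence kinetic (t0, 30 min RT) for hKGA; glutamate detected via glutamate oxidase–HRP–Amplex Red. Substrate: 1 mM L-glutamine solution; buffer 45 mM KH2PO4, pH 8.2.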
# HP1b binding inh – HTS for Inhibitors of HP1-beta Chromodomain Interactions with Methylated Histone Tails; Chromobox protein homolog 1 (Homo sapiens), P83916; AlphaScreen HP1-beta / biotin-H3K9me3 peptide binding; Potency, µM (top dose mostly 114 µM), for inactives: at the highest dose activity change, negative = inhibition, most hits filed as inhibitors; 0.56% of 390,000 active; also: nearly all actives have a fitted effect of over 70% in size
#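 HP1-beta protein (50 nM final) preincubated 30 min at room temperature with biotinylated H3(1-18)K9me3 peptide (50 nM) in PBS pH 7.4, 0.01% Tween-20, then compound added for 30 min. AlphaScreen streptavidin donor/nickel chelate acceptor beads (10 ug/mL final), 30 min dark, luminescence read.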
# BAZ2B inh – qHTS Assay for Inhibitors of BAZ2B | Bromodomain adjacent to zinc finger domain protein 2B (Homo sapiens), Q9UIF8 | AlphaScreen BAZ2B-H3K14Ac peptide displacement | Potency, µM (highest dose often 114 µM), for the others: at the top dose activity change, negative = inhibition, most hits filed as inhibitors | 4.4% of 360,000 active | AID 504333, 2011; also: % is scaled to controls: 0 for no effect and ±100 for the full control effect; nearly all actives have a fitted effect of over 60% in size
#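 AlphaScreen displacement of biotin-H3(5-23)K14Ac peptide (50 nM final) from BAZ2B (50 nM final) in PBS pH 7.4, 0.01% Tween-20; complex preformed 30 min RT, then compounds (top 110 uM) 30 min RT, beads 20 min dark.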
# An asterisk follows results filed as active; ? = inconclusive; . = no result shown; ! = a repeat was not active; [ ] = dose if it differs, or a comment. Calls follow the shape of the dose curve; as a rule, active = well fitted curve in the direction sought with a large enough effect; inconclusive = small, poorly fitted or top-dose-only effect, or another doubt; inactive = no such curve, though single readings can be large; an effect the other way counts as inactive or inconclusive. Potency is read from the fitted curve at half-maximal effect.
SMILES,G9a block,JMJD2A Tudor inh,GLS inh,HP1b binding inh,BAZ2B inh
O=C(CCN(CCO)Cc1ccccc1)Nc1ccc(Br)cc1,-16.5%,-19.4%,-3.2%,12.7%,5.5%
COc1ccc(C2C(C(=O)c3ccco3)=C(O)C(=O)N2CCOCCO)cc1OC (centres undefined),?,?,-2.5%,-2.5%,?
Cc1ccc(N2C(N)=C(C#N)C(c3cc(CN4CCOCC4)cs3)C3=C2CC(C)(C)CC3=O)cc1 (centres undefined),50.1µM*,-8.8%,-15.0%,24.6%,-13.2%
CC(C)OCCCNC(=O)C(=O)Nc1c2c(nn1-c1ccccc1)CS(=O)(=O)C2,?,-17.2%,-16.9%,34.3%,-28.6%
N#CC1=C(N)SC(N)=C(C#N)C1CCc1ccccc1,?,-25.0%,-25.2%,41.3%,-24.9%
Clc1cccc(CSc2nnc(-c3cccnc3)n2Cc2ccco2)c1,?,-18.7%,-1.6%,9.2%,6.1%
Cc1cc(C)n(CC(=O)c2cccc([N+](=O)[O-])c2)n1,11.1%,-7.5%,0.0%,39.0%,-17.8%
CCOc1ccc2c(c1)nc(SCC(=O)c1ccc(Br)s1)n2C,39.8µM*,39.8µM*,-2.9%,-21.3%,-38.6%
Cc1ccc(C(=O)N/N=C\c2ccccn2)cn1,24.7%,79.4µM*,24.4%,12.5%,?
CCOc1ccc(/C(CCC(=O)O)=N/NC(=S)NC(C)C)cc1,22.4µM*,-20.0%,-21.7%,-9.7%,-26.3%
O=C(Nc1cccc([N+](=O)[O-])c1)NC1CCS(=O)(=O)C1 (centres undefined),58.6%,5.7%,-1.7%,32.0%,7.7%
CCCOc1ccc(C2C(C(=O)c3ccco3)=C(O)C(=O)N2CCN2CCOCC2)cc1OC (centres undefined),?,.,.,.,-10.6%
O=C(O)c1ccc(Cl)c(S(=O)(=O)N(Cc2ccccc2)c2ccccc2)c1,?,-12.0%,13.9%,-19.8%,0.9%
CC(OC(=O)c1ccc([N+](=O)[O-])o1)C(=O)NC1CCCCC1C (centres undefined),-4.9%[12.7 µM],-6.7%,-24.2%,20.8%,-4.6%
Cc1cc(C)cc(N(CC(=O)N2CCN(Cc3ccccc3)CC2)S(=O)(=O)c2c(C)noc2C)c1,50.1µM*,-0.8%[57.1 µM],0.2%,11.0%[57 µM],1.4%
O=C(NCc1ccccc1)N1CCOc2ccccc21,33.4%,-8.2%,-1.7%,15.2%,10.0%
COc1ccc(Br)cc1C1Nc2cccc3cccc(c23)N1,-6.4%[0.501 µM],?,-6.1%,-17.4%,44.7µM*
CC1(C)CC2CC(C)(CN2CC(O)c2ccccc2)C1 (centres undefined),22.4µM*,5.62µM*,13.4%,-24.7%,?
CCCNC(=O)NNC(=O)c1ccc(F)cc1,1.2%,?,11.2µM*,-11.7%,-8.2%
CC1(C)CC(=O)C2=C(C1)Nc1ccccc1NC2c1ccc(F)cc1 (centres undefined),13.3%,-18.5%,17.9%,22.9%,-4.6%
Cn1c(=O)oc2cc(S(=O)(=O)NCc3ccco3)ccc21,-6.1%,0.7%,-1.2%,39.6%,5.7%
O=C(COC(=O)c1cc(Br)ccc1O)NNC(=O)c1ccc(Cl)cc1,44.7µM*,-7.6%,-0.8%,28.8%,5.6%
O=C(COC(=O)c1ccc(O)cc1)Nc1ccc(N2CCCCC2)cc1,44.7µM*,?,40.3%,-19.5%,?
CCC1(c2ccc(Cl)cc2)NC(=O)N(CC(=O)NC2CCCCCC2)C1=O (centres undefined),-48.7%,-6.9%,-0.3%,51.8%,-4.2%
O=C(O)c1ccc(-c2sc(Nc3ccccc3)n[n+]2-c2ccc(F)cc2)cc1,39.8µM*,-34.8%,7.1%,16.6%,-7.9%
SMILES,G9a block,JMJD2A Tudor inh,GLS inh,HP1b binding inh,BAZ2B inh
O=[N+]([O-])c1ccc(-c2ccc(/C=N/Nc3nc(NCc4ccccc4)nc(N4CCOCC4)n3)o2)cc1,25.1µM*,-31.9%,2.1%,-1.2%,?
COc1ccccc1NC(=O)c1c(NCc2ccc(OC)c(OC)c2OC)sc2c1CCCC2,?,?,-2.8%,11.0%,-25.9%
Cc1cc(C)n(-c2nc(N(c3ccccc3)c3ccccc3)nc(-n3nc(C)cc3C)n2)n1,20.1%[59 µM],?,-2.4%,-3.8%,-10.0%
Cc1ccsc1/C=C1/SC(N2CC(C)OC(C)C2)=NC1=O (centres undefined),44.7µM*,-10.5%,-8.7%,8.9%,1.2%
NNC(=O)CNC(=O)Nc1n[nH]c(=S)s1,.,.,16.1%,.,.
COc1ccc(CCNC(=O)CN(C2CCCCC2)S(C)(=O)=O)cc1OC,31.6µM*,-30.4%,-3.2%,19.3%,45.5%
CCOC(=O)c1ccc(NC(=O)c2c(NCc3cccc(OC)c3OC)sc3c2CCC3)cc1,14.1µM*,-19.6%,0.2%,28.1%,0.5%
Fc1ccc2nc(Nc3nc4cc5c(cc4s3)OCO5)sc2c1,4.4%[59 µM],-15.4%,-1.2%,25.0%,-2.4%
O=C(/C=C/c1ccc(OC(F)F)cc1)Nc1cccc(S(=O)(=O)N2CCOCC2)c1,2.1%[12.7 µM],-15.2%,-1.8%,19.5%,-9.4%
O=C(Cc1ccccc1)Nc1nnc2n1CCS2,10µM*,50.1µM*,-16.1%,11.7%[57 µM],79.4µM*
CC1=C(C(=O)N2CCOCC2)CC(CC(=O)NCCc2ccccn2)C(=O)N1Cc1ccccc1 (centres undefined),.,.,3.3%,.,.
CC(C)CC1CCCC12NC(=O)NC2=O (centres undefined),.,-3.4%,-6.2%,23.1%,.
Cc1cc(Cl)c2ccc3ccccc3c2n1,25.1µM*,20.8%,1.9%,27.2%,57.8%
CN1CCc2c(sc3c2c(=O)n(-c2ccccc2)c2nnc(SCc4ccc(F)cc4)n32)C1,.,15.1%,1.9%,16.4%[57 µM],.
Cc1ccc(/C=N\NC(=O)c2cncc(Br)c2)o1,50.1µM*,-13.7%,-2.0%,29.5%,-4.0%
CN(C)/C=C/C(=O)c1ccc(Br)cc1,-8.0%[59 µM],-19.6%,1.6%,19.9%,-11.3%
CCN(C(=O)CSc1ncnc2sc(C)c(C)c12)C1CCS(=O)(=O)C1 (centres undefined),-2.0%,-12.4%,20.2%,9.9%,-6.6%
OC(CNC1CCCc2ccccc21)COc1c(Cl)cccc1Cl (centres undefined),7.94µM*,5.62µM*,4.8%,6.8%,39.8µM*
CN(C)c1ccc(N=Cc2nc(-c3ccccc3)oc2O)cc1,-11.5%[0.0925 µM],-27.6%,6.7%,4.1%,-10.0%
COc1ccc(NC(=O)CSC2=Nc3ccccc3C3=NC(Cc4ccccc4)C(=O)N23)cc1Cl (centres undefined),-4.9%[59 µM],-21.5%,-20.9%,-0.4%,-10.2%
Cc1ccc(NC2=C/C(=N/S(=O)(=O)c3cccs3)c3ccccc3C2=O)cc1C,-0.3%[59 µM],-23.6%,16.5%,-16.7%,?
O=C(Nc1nnc(-c2cccs2)s1)c1cccc(F)c1,31.6µM*,-8.8%,-1.0%,22.6%,-20.3%
C/C(=N\Nc1ccccc1[N+](=O)[O-])c1ccc(N2CCOCC2)cc1,-27.1%,?,0.0%,10µM*,1µM*
N#Cc1nc(-c2ccccc2F)oc1NCCc1ccccn1,3.9%,-5.5%,1.9%,12.0%,21.8%
CC(=O)Nc1nc(C)c(-c2csc(Nc3ccc(O)cc3)n2)s1,4.47µM*,50.1µM*,7.6%,?,50.1µM*
CC1CCc2[nH]c3ccc(C(=O)N(C)CC(=O)Nc4ccccc4Br)cc3c2C1 (centres undefined),44.7µM*,?,-2.5%,-37.6%,?
COc1ccc(-c2nnc(SCC(=O)N(C)C3CCS(=O)(=O)C3)n2N)cc1OC (centres undefined),?,-8.2%,-0.8%,39.1%,-4.8%
